Test results as given in PubChem BioAssay AID540308 (The Scripps Research Institute Molecular Screening Center, 2011).
Screen size: about 360,000 compounds; about 3,500 (0.97%) were called active. The list comes from a sample in which actives are over-represented; it also holds similar structures and randomly drawn compounds. Values without a mark were called inactive.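 The calls were made as follows: active = activation above a per-plate cutoff, the mean activation of sample wells on that plate plus 3 SD (cut at about 8% in these data); inactive = the rest.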

Target: Melanocortin receptor 4 (Homo sapiens) (UniProt P32245)
Assay: MC4R agonists recruiting beta-arrestin, primary screen, cell-based, luminescence, agonist arm of biased-ligand search (AID 540308)
Conditions: U2OS MC4R beta-arrestin complementation, at 8.9 µM, hits give high values, percent of melanotan II response, DMSO zero

Melanocortin receptor 4 (Homo sapiens), sequence (P32245 whole entry, looked up): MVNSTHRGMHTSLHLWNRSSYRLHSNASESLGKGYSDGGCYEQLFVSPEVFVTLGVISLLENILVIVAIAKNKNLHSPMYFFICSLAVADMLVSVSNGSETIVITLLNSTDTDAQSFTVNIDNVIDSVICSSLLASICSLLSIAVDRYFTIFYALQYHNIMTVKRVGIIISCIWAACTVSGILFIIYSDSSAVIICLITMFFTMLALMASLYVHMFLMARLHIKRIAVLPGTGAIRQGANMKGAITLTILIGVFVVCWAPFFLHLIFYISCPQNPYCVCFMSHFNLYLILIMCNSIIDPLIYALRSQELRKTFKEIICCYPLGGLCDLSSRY

SMILES | activation
CCCOc1ccc(F)cc1-c1cc(C(=O)Nc2ccc(F)c(Cl)c2)[nH]n1 | 2.17%
COc1cccc(-c2cnc3c(NC(C)=O)cc(-c4cccc(NC(C)=O)c4)cn23)c1 | 7.42%
CCCCN1CC(C)(C)[C@H](CC(=O)Nc2ccc(Br)cc2)C1=O | 14.2% (active)
O=C(CN1CCN(Cc2ccccc2)CC1)NC(c1ccccc1)c1ccccc1 | 1.85%
COc1ccc(C(=O)n2nc(C)c(Br)c2C)cc1OC | 1.71%
COc1ccc(CNC(=O)c2ccc(Br)s2)cc1OC | -3.45%
CC1(Oc2ccccc2-c2ccno2)CCN(Cc2ccc(-c3ccccc3)o2)C1 (configuration not stated) | -0.57%
S=C(NCCCc1cnc[nH]1)NCCCN(Cc1ccc(Cl)c(Cl)c1)c1ccc(Br)cn1 | 17.5% (active)
Cc1cccc(C)c1Cn1c(C)c(C(=O)NCc2cccc(Cl)c2)sc1=O | -0.04%
CCCNC(=O)C1(C)CCCN(Cc2cccc(C(F)(F)F)c2)C1 (configuration not stated) | 0.13%
COc1ccc(CCNC(=O)C(Sc2ccccn2)c2ccccc2)cc1OC (configuration not stated) | -0.76%
CCCC/C=C/c1cccc2nncn12 | 0.76%
NC(Cc1ccc(F)cc1)c1csc(Nc2nncc3ccccc23)n1 (configuration not stated) | 6.94%
O=C(c1cc(-c2cccc(O)c2)on1)N1CCc2ccccc2C1 | 11.5% (active)
Oc1ccccc1N1CCN(c2ncnc3sc(-c4ccccc4)cc23)CC1 | 14.4% (active)
COCCNc1ncnc2c1ncn2[C@H]1CN(CCN2CCOCC2)C[C@@H](CO)O1 | -1.53%
COC(=O)Cc1ccc(OC2(C)CCN(Cc3ccc4c(c3)OCCO4)C2)cc1 (configuration not stated) | -0.74%
COc1ccc(CN(Cc2ccc(OC)cc2)C(=O)c2cccs2)cc1 | -3.4%
COc1ccc(-n2nnnc2SCC(=O)NCc2cccs2)cc1 | -3.21%
Cc1ccc(Nc2nnc(SCC(=O)c3cc4ccccc4o3)s2)cc1C | 11% (active)
O=C(Nc1cccc2ncccc12)c1ccc(-c2ccc(Cl)cc2Cl)o1 | 20.2% (active)
COc1cc(NC(=O)c2ccc3c(c2)OCO3)ccc1NC(=O)c1cccs1 | -0.83%
O=C(CCCCCN1C(=O)c2cccc3cccc(c23)C1=O)NCc1ccco1 | 19.2% (active)

SMILES | activation
CSc1ccc(CN2CCC2(C)C(=O)NCc2ccccc2Br)cc1 (configuration not stated) | 0.53%
O=C(Nc1ccc2oc(-c3ccccc3F)nc2c1)c1ccco1 | -1.85%
COc1cccc(-n2c(SCC(=O)NC3CCCCC3)nc3n[nH]c(C)c3c2=N)c1 | -1.4%
CC1(C(=O)NCC2CCOCC2)Cc2c(-c3cccc(C(N)=O)c3)ccnc2O1 (configuration not stated) | 0.47%
N#CC(=C1SC=CS1)c1nc(-c2ccccc2)cs1 | 30.3% (active)
CCNC(=O)C1(C)CCCN(C(=O)c2ccc3ccccc3n2)C1 (configuration not stated) | -0.3%
Cc1ccc(-c2cnc(C(O)c3cccc(C)c3C)[nH]2)cc1 (configuration not stated) | -0.77%
COc1ccc(CNc2nnnn2C)cc1 | -2.31%
CCOc1ccc(Cl)cc1-c1cc(C(=O)NCc2cccs2)[nH]n1 | 1.31%
COc1cc(F)ccc1-c1cc(C(=O)NCC2CCCCC2)[nH]n1 | 1.24%
OC[C@@H]1CN(Cc2ccc(Cl)cc2)C[C@H](n2cnc3c(NCc4ccncc4)ncnc32)O1 | 0.2%
O=c1c2c(-c3ccccc3)ccnc2[nH]n1-c1ccccc1 | -0.95%
CCOC(=O)C1(Cc2cccc(OC)c2)CCCN(C(=O)CCSC)C1 (configuration not stated) | -1.03%
CC1(C(=O)NS(=O)(=O)c2cccc(OC(F)F)c2)CCN1C(=O)COc1ccc(Cl)cc1 (configuration not stated) | -1.09%
CCc1nc2c(OCc3ccc(Cl)cc3Cl)cccn2c1N(C)C(=O)C(C)C | -0.09%
CC(=O)Oc1ccc(Cn2c(C)c(C(=O)NCc3ccc(C#N)cc3)sc2=O)cc1 | 0.49%
CCOc1cc(/C=N/NC(=O)OC)ccc1OCCSc1ccc(Cl)cc1 | 4.19%
O=C(OC12CC3CC(CC(C3)C1)C2)c1ccc(NCc2cc(O)ccc2O)cc1 | 18.7% (active)
Cc1ccoc1C(=O)Nc1cccc(Oc2ccccc2)c1 | 0.82%
COc1ccc(Cl)cc1-c1cc(C(=O)Nc2cc(OC)c(OC)c(OC)c2)[nH]n1 | 3.58%
Cc1cccnc1C(NC(=O)C1CCN(Cc2ccc(Cl)c(Cl)c2)CC1)c1ccc(Cl)cc1 (configuration not stated) | -0.01%
O=C(Nc1cccc(C(F)(F)F)c1)c1ccc(N2CCNCC2)c([N+](=O)[O-])c1 | -2.39%
CSc1ncccc1C(=O)Nc1nc2ccc(F)cc2s1 | -1.02%

SMILES | activation
COC(=O)c1ccc(NCc2cc(O)ccc2O)cc1 | -1.55%
CC(C)c1cc(C(=O)NC2CCCCCC2)c2ccccc2n1 | -0.07%
CCc1nc2c(OCc3ccc(C(F)(F)F)cc3)cccn2c1N(C)C(=O)CC(C)C | -1.6%
COc1ccccc1-c1cc(NC(C)=O)c2ncc(-c3ccc(F)cc3)n2c1 | 10.3% (active)
CCOCc1nnc(NC(=O)CSc2ccc(C)cc2)s1 | -1.16%
COc1ccc(C(C)(NC(C)=O)c2nc(-c3ccc(S(C)(=O)=O)cc3)cs2)cc1 (configuration not stated) | -1.32%
Cn1cccc1C(=O)NNC(=O)COc1ccc(Br)cc1 | -1.12%
CCCNC(=O)C1(C)CCN1C(=O)C1(c2ccccc2)CC1 (configuration not stated) | 1.14%
COc1ccc(C)c(Cn2c(-c3nonc3N)nc3ccccc32)c1 | 12.1% (active)
CCNC(=O)C1(C)CCCN1C(=O)c1ccc(N(C)C)cc1 (configuration not stated) | -0.82%
COc1ccc(Nc2ncnc3ccc(Br)cc23)c(OC)c1 | 0.1%
Cc1c(C(=O)NCc2ccc(C#N)cc2)sc(=O)n1Cc1ccc(C(=O)N(C)C)cc1 | 1.47%
O=C(N/N=C\c1cccnc1)c1cc(-c2ccccc2)nc2c(Cl)cccc12 | -0.85%
CC(=O)c1ccc(-c2cnc3c(NC=O)cc(-c4cccc(NS(C)(=O)=O)c4)cn23)cc1 | -0.24%
COc1ccc(C(=O)OCC(=O)NCCCc2ccccc2)cc1OC | 1.24%
COc1cccc(-c2cnc3c(NC(C)=O)cc(-c4cc(F)ccc4OC)cn23)c1 | 29.8% (active)
COc1ccc(Cc2nnc(NC(=O)c3cc(OC)c(OC)c(OC)c3)s2)cc1OC | 0.62%
CC1(C(=O)NS(=O)(=O)c2ccccc2)CCN1C(=O)c1ccccc1 (configuration not stated) | -1.65%
COc1ccc(NC(=O)C2Cc3c(-c4ccc(Cl)cc4)ccnc3O2)cc1 (configuration not stated) | 2.27%
O=C(NC(c1ccc(Cl)cc1)c1cnccn1)C1CCN(Cc2ccc(Cl)cc2)CC1 (configuration not stated) | -0.34%
Cc1ccc(S(=O)(=O)NCCC(=O)Nc2ccc(C)c(Cl)c2)cc1C | 10.6% (active)
NC(Cc1ccccc1)c1csc(Nc2cc(Oc3ccccc3)ncn2)n1 (configuration not stated) | 4.18%
Cc1ccc(-c2nn(-c3ccccc3)cc2/C=C2\SC(=S)N(CCCCCC(=O)O)C2=O)o1 | 8.64% (active)

SMILES | activation
COc1ccccc1N1CCN(c2ncnc3sc(C)c(-c4ccccc4)c23)CC1 | 2.5%
CCCC(=O)N1CCC1(C)C(=O)Nc1ccc(-n2cncn2)cc1 (configuration not stated) | 0.24%
COc1cccc(-c2cc3nc(NCc4ccccc4OC)n(C)c(=O)c3s2)c1 | 6.31%
CC1(C(=O)NS(=O)(=O)c2cccc(F)c2)CCN1C(=O)c1cccc2ccccc12 (configuration not stated) | -0.68%
O=C(N[C@@H](Cc1ccccc1)C(=O)OCc1ccccc1)c1nc[nH]c1C(=O)NC1CCNCC1 | -0.82%
C[C@H](NC(=O)[C@@H]1Cc2ccccc2CN1C(=O)OC(C)(C)C)C(=O)NC1CCCC1 | -3.11%
COc1ccc(C2CC(c3cccc(OC)c3)=NN2c2ccc(S(N)(=O)=O)cc2)cc1 (configuration not stated) | -0.4%
CC(=O)c1ccc(N2CCN(C(=O)CCNC(=O)Cn3ccc4ccccc4c3=O)CC2)cc1 | 2.35%
CC1(C(=O)Nc2cccnc2)Cc2c(-c3ccccc3)ccnc2O1 (configuration not stated) | -1.27%
COc1ccc2sc(-c3ccc(S(C)(=O)=O)cc3)c(C#Cc3cncn3C)c2c1 | 35.2% (active)
CCN(CC)C(=O)Oc1ccc(Br)cc1C(=O)Nc1ccc(F)c(Cl)c1 | 11.6% (active)
Cc1ccccc1NC(=O)c1ccc(COc2ccc3c(C)cc(=O)oc3c2)cc1 | 19.5% (active)
CCNC(=O)C1CCCN(C(=O)c2cc(F)ccc2C)CC1 (configuration not stated) | 1.6%
O=C(NCCc1c[nH]c2ccc(Cl)cc12)c1ccc([N+](=O)[O-])cc1 | 10.4% (active)
CCC(=O)c1cc2c(cc1NC(=O)c1cccs1)OCCO2 | 23.2% (active)
CCCCOC(=O)c1[nH]c(C)c(C(=O)OC)c1C | -0.04%
COc1ccc(OCc2cc(C(=O)NCC3(C)COC3)no2)c(Cl)c1 | -0.53%
Cc1nc(-c2nnc(SCC(=O)Nc3cc(C(F)(F)F)cc(C(F)(F)F)c3)n2C)cs1 | 10.2% (active)
CCCNC(=O)C1(C)CCN(Cc2csc(-c3ccc(Cl)cc3)n2)C1 (configuration not stated) | -0.8%
Cc1ccc(CN2C(=O)CCC2C(=O)NCCCN2CCCCC2C)cc1 (configuration not stated) | -0.33%
COCOc1cccc(CN2CCC(C)(Oc3ccc(SC)cc3)C2)c1 (configuration not stated) | 0.12%
CC1(C(=O)NS(=O)(=O)c2ccc3ccccc3c2)CCN1C(=O)C1(c2ccc(Cl)cc2)CCC1 (configuration not stated) | -0.24%
Cc1oc2cc(Br)c(O)c(Br)c2c1C(=O)c1ccccc1 | -0.65%
